{
  "source": "the supplement of paper PMC9694430",
  "experiment_in_all_cases": "thermal shift delta Tm vs DMSO control; higher = stronger stabilization (binding)",
  "settings_in_all_cases": "12.5 µM; protein concentration 2 µM",
  "key": {"LOC_OS01G57100-cb003": {"system": "LOC_OS01G57100-cb003", "outline": "(§1)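 Compounds dissolved in DMSO were added to purified rice kinase domain constructs, which had been expressed in E. coli, for differential scanning fluorimetry. Each well held 19.5 μl of 2 μM kinase in 100 mM potassium phosphate pH 7.5, 150 mM NaCl, 10% glycerol and 5 × SYPRO Orange. Fluorescence was followed from 25°C to 95°C at a rate of 0.05°C/s. Shifts in Boltzmann-fitted melting temperature are triplicate means relative to DMSO-only protein.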"}, "LOC_OS01G60330-cb001": {"system": "LOC_OS01G60330-cb001", "outline": "as §1"}, "LOC_OS01G60700-cb002": {"system": "LOC_OS01G60700-cb002", "outline": "as §1"}, "LOC_OS01G63280-cb003": {"system": "LOC_OS01G63280-cb003", "outline": "as §1"}, "LOC_OS01G67340-cb003": {"system": "LOC_OS01G67340-cb003", "outline": "as §1"}, "LOC_OS01G70970-cb002": {"system": "LOC_OS01G70970-cb002", "outline": "as §1"}, "LOC_OS02G07810-cb001": {"system": "LOC_OS02G07810-cb001", "outline": "as §1"}, "LOC_OS02G08530-cb003": {"system": "LOC_OS02G08530-cb003", "outline": "as §1"}, "LOC_OS02G14120-cb001": {"system": "LOC_OS02G14120-cb001", "outline": "as §1"}, "LOC_OS02G17970-cb001": {"system": "LOC_OS02G17970-cb001", "outline": "as §1"}},
  "note": "Where a name gives a salt, the structure may show the parent alone.",
  "data": [
    {"smiles": "CCOC(=O)c1cnc2ccc(-c3cncc(NS(=O)(=O)c4ccccc4)c3)cn12", "values": [
      {"measurement": "thermal shift delta Tm", "setting": "LOC_OS01G57100-cb003", "value": 2.2, "unit": "°C"},
      {"measurement": "thermal shift delta Tm", "setting": "LOC_OS01G60330-cb001", "value": 0.95, "unit": "°C"},
      {"measurement": "thermal shift delta Tm", "setting": "LOC_OS01G60700-cb002", "value": 1.04, "unit": "°C"},
      {"measurement": "thermal shift delta Tm", "setting": "LOC_OS01G63280-cb003", "value": 0.47, "unit": "°C"},
      {"measurement": "thermal shift delta Tm", "setting": "LOC_OS01G67340-cb003", "value": 0.76, "unit": "°C"},
      {"measurement": "thermal shift delta Tm", "setting": "LOC_OS01G70970-cb002", "value": 0.2, "unit": "°C"},
      {"measurement": "thermal shift delta Tm", "setting": "LOC_OS02G07810-cb001", "value": 1.1, "unit": "°C"},
      {"measurement": "thermal shift delta Tm", "setting": "LOC_OS02G08530-cb003", "value": 1.79, "unit": "°C"},
      {"measurement": "thermal shift delta Tm", "setting": "LOC_OS02G14120-cb001", "value": -0.08, "unit": "°C"},
      {"measurement": "thermal shift delta Tm", "setting": "LOC_OS02G17970-cb001", "value": 0.87, "unit": "°C"}
    ]},
    {"smiles": "NC1(c2ccc(-c3nc4ccn5c(=O)[nH]nc5c4cc3-c3ccccc3)cc2)CCC1", "values": [
      {"measurement": "thermal shift delta Tm", "setting": "LOC_OS01G57100-cb003", "value": -0.32, "unit": "°C"},
      {"measurement": "thermal shift delta Tm", "setting": "LOC_OS01G60330-cb001", "value": 1.3, "unit": "°C"},
      {"measurement": "thermal shift delta Tm", "setting": "LOC_OS01G60700-cb002", "value": 1.21, "unit": "°C"},
      {"measurement": "thermal shift delta Tm", "setting": "LOC_OS01G63280-cb003", "value": -0.33, "unit": "°C"},
      {"measurement": "thermal shift delta Tm", "setting": "LOC_OS01G67340-cb003", "value": -0.9, "unit": "°C"},
      {"measurement": "thermal shift delta Tm", "setting": "LOC_OS01G70970-cb002", "value": 0.31, "unit": "°C"},
      {"measurement": "thermal shift delta Tm", "setting": "LOC_OS02G07810-cb001", "value": 0.4, "unit": "°C"},
      {"measurement": "thermal shift delta Tm", "setting": "LOC_OS02G08530-cb003", "value": 0.46, "unit": "°C"},
      {"measurement": "thermal shift delta Tm", "setting": "LOC_OS02G14120-cb001", "value": -0.05, "unit": "°C"},
      {"measurement": "thermal shift delta Tm", "setting": "LOC_OS02G17970-cb001", "value": 1.42, "unit": "°C"}
    ]},
    {"smiles": "CN1CC[C@H](c2c(O)cc(O)c3c(=O)cc(-c4ccccc4Cl)oc23)[C@H](O)C1", "note": "[Flavopiridol HCl]", "values": [
      {"measurement": "thermal shift delta Tm", "setting": "LOC_OS01G57100-cb003", "value": 1.91, "unit": "°C"},
      {"measurement": "thermal shift delta Tm", "setting": "LOC_OS01G60330-cb001", "value": 1.31, "unit": "°C"},
      {"measurement": "thermal shift delta Tm", "setting": "LOC_OS01G60700-cb002", "value": 0.43, "unit": "°C"},
      {"measurement": "thermal shift delta Tm", "setting": "LOC_OS01G63280-cb003", "value": 1.03, "unit": "°C"},
      {"measurement": "thermal shift delta Tm", "setting": "LOC_OS01G67340-cb003", "value": 0.26, "unit": "°C"},
      {"measurement": "thermal shift delta Tm", "setting": "LOC_OS01G70970-cb002", "value": 1.67, "unit": "°C"},
      {"measurement": "thermal shift delta Tm", "setting": "LOC_OS02G07810-cb001", "value": 1.12, "unit": "°C"},
      {"measurement": "thermal shift delta Tm", "setting": "LOC_OS02G08530-cb003", "value": 2.13, "unit": "°C"},
      {"measurement": "thermal shift delta Tm", "setting": "LOC_OS02G14120-cb001", "value": 2.4, "unit": "°C"},
      {"measurement": "thermal shift delta Tm", "setting": "LOC_OS02G17970-cb001", "value": 0.78, "unit": "°C"}
    ]},
    {"smiles": "CS(=O)(=O)N1CCc2c(-c3cnc(N)nc3)nc(N3CCOCC3)nc21", "values": [
      {"measurement": "thermal shift delta Tm", "setting": "LOC_OS01G57100-cb003", "value": 1.64, "unit": "°C"},
      {"measurement": "thermal shift delta Tm", "setting": "LOC_OS01G60330-cb001", "value": 1.56, "unit": "°C"},
      {"measurement": "thermal shift delta Tm", "setting": "LOC_OS01G60700-cb002", "value": 0.95, "unit": "°C"},
      {"measurement": "thermal shift delta Tm", "setting": "LOC_OS01G63280-cb003", "value": 0.4, "unit": "°C"},
      {"measurement": "thermal shift delta Tm", "setting": "LOC_OS01G67340-cb003", "value": 1.13, "unit": "°C"},
      {"measurement": "thermal shift delta Tm", "setting": "LOC_OS01G70970-cb002", "value": 0.73, "unit": "°C"},
      {"measurement": "thermal shift delta Tm", "setting": "LOC_OS02G07810-cb001", "value": 1.06, "unit": "°C"},
      {"measurement": "thermal shift delta Tm", "setting": "LOC_OS02G08530-cb003", "value": 1.51, "unit": "°C"},
      {"measurement": "thermal shift delta Tm", "setting": "LOC_OS02G14120-cb001", "value": 1.15, "unit": "°C"},
      {"measurement": "thermal shift delta Tm", "setting": "LOC_OS02G17970-cb001", "value": 0.81, "unit": "°C"}
    ]}
  ]
}
